Several values for one entry are separate records, joined by “and”; a condition that tells them apart may be missing. Equal values may be shown once. Results filed as inconclusive are left out. Some compounds were tested as several samples or in several runs, with calls that do not always agree. Activity calls are given as the source filed them. Rule for the calls, unless noted: active = hit-call score of the fitted dose curve at least 0.9, where 1 is the maximum; inconclusive = response in the unintended direction; inactive = score below 0.9.
How the values were obtained:
[1] = biological target: Bile acid receptor (Homo sapiens) (UniProt Q96RI1); test: OT_FXR_FXRSRC1_0480: Odyssey Thera (OT) 8-hour HEK293T Protein-Complementation Assay for Farnesoid X receptor/SRC-1 Co-activator (AID 2283383)
Summary of the method: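 Human kidney HEK293T cells carried FXR/SRC-1 fragment-complementation constructs. Compounds were added and incubated 8 h. Reporter reassembly upon receptor–co-activator interaction was then quantified by fluorescence, with curves fitted in the positive direction relative to DMSO.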

[2] = biological target: Bile acid receptor (Homo sapiens) (UniProt Q96RI1); test: OT_FXR_FXRSRC1_1440: Odyssey Thera (OT) 24-hour HEK293T Protein-Complementation Assay for Farnesoid X receptor/SRC-1 Co-activator (AID 2283384)
Summary of the method: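 Compounds are applied to human kidney HEK293T cells expressing bait and prey fused to reporter protein fragments; after 24 h, reconstituted reporter fluorescence is measured. Activity is fitted as signal gain over DMSO.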

[3] = read-out: Tumor necrosis factor receptor superfamily member 6 (Homo sapiens) (UniProt P25445); test: LTEA_HepaRG_FAS: Life Technologies and Expression Analysis (LTEA) Assay for Fas cell surface death receptor (FAS) using HepaRG (AID 2283447; active = hit-call score of the fitted dose curve at least 0.9, where 1 is the maximum; inactive = score below 0.9); conditions: mRNA level, 48 h; actives raise or lower the signal
Summary of the method: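 FAS transcript level was measured by TaqMan qRT-PCR against three housekeeping genes after 48 h chemical exposure. Cells were HepaRG, 0.5% DMSO vehicle, with a top concentration of 100 uM and half-log dilutions over eight points, in duplicate.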

[4] = read-out: Fatty acid synthase (Homo sapiens) (UniProt P49327); test: LTEA_HepaRG_FASN: Life Technologies and Expression Analysis (LTEA) Assay for Fatty Acid Synthase (FASN) using HepaRG (AID 2283448; active = hit-call score of the fitted dose curve at least 0.9, where 1 is the maximum; inactive = score below 0.9;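 for AC50: differentiated human HepaRG liver cells in serum-free induction medium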); conditions: mRNA level, 48 h; actives raise or lower the signal
Summary of the method: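 FASN expression changes, up or down relative to 0.5% DMSO, were measured by qRT-PCR in human HepaRG cells after 48 h treatment with chemicals at eight concentrations (half-log steps from 100 uM).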

[5] = read-out: Cyclin D2 (CCND2), CCND2 (gene 894); test: LTEA_HepaRG_CCND2: Life Technologies and Expression Analysis (LTEA) Assay for Cyclin D2 (CCND2) using HepaRG (AID 2283449; active = hit-call score of the fitted dose curve at least 0.9, where 1 is the maximum; inactive = score below 0.9); conditions: mRNA level, 48 h; actives raise or lower the signal
Summary of the method: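 Read-out is CCND2 mRNA level measured by qRT-PCR in human HepaRG liver cells and normalised to three housekeeping genes. Chemicals were applied for 48 h at up to 100 uM, with gain or loss fitted relative to 0.5% DMSO.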

[6] = read-out: Cyclin Dependent Kinase Inhibitor 1A (CDKN1A), CDKN1A (gene 1026); test: LTEA_HepaRG_CDKN1A: Life Technologies and Expression Analysis (LTEA) Assay for Cyclin Dependent Kinase Inhibitor 1A (CDKN1A) using HepaRG (AID 2283450; active = hit-call score of the fitted dose curve at least 0.9, where 1 is the maximum; inactive = score below 0.9); conditions: mRNA level, 48 h; actives raise or lower the signal
Summary of the method: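 HepaRG, 48 h dosing, 8-pt half-log series from 100 uM top, 0.5% DMSO vehicle, duplicates. Readout: TaqMan qRT-PCR of CDKN1A transcript, housekeeping-normalized (ACTB, GAPDH, POLR2A). Up/down curve fit relative to DMSO.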

[7] = read-out: Cyclin D1 (CCND1), CCND1 (gene 595); test: LTEA_HepaRG_CCND1: Life Technologies and Expression Analysis (LTEA) Assay for Cyclin D1 (CCND1) using HepaRG (AID 2283451; active = hit-call score of the fitted dose curve at least 0.9, where 1 is the maximum; inactive = score below 0.9;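 for AC50: differentiated human HepaRG liver cells in serum-free induction medium; TaqMan qRT-PCR transcript level normalised to ACTB GAPDH and POLR2A housekeeping genes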); conditions: mRNA level, 48 h; actives raise or lower the signal
Summary of the method: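 qRT-PCR (Fluidigm 96.96 array) read-out of transcript level, housekeeping-normalized (ACTB/GAPDH/POLR2A). HepaRG cells, 48 h chemical exposure, 8-point half-log series from 100 uM, 0.5% DMSO vehicle; gain or loss relative to DMSO baseline.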

[8] = read-out: catalase (CAT), CAT (gene 847); test: LTEA_HepaRG_CAT: Life Technologies and Expression Analysis (LTEA) Assay for catalase (CAT) using HepaRG (AID 2283452; active = hit-call score of the fitted dose curve at least 0.9, where 1 is the maximum; inactive = score below 0.9); conditions: mRNA level, 48 h; actives raise or lower the signal
Summary of the method: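 Expression of CAT was quantified by TaqMan qRT-PCR with ACTB/GAPDH/POLR2A normalization after 48 h chemical exposure of HepaRG. Eight-point half-log series, top 100 uM, in 0.5% DMSO; gain or loss fitted against vehicle.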

[9] = read-out: Cytochrome P450 (CYP1A1), CYP1A1 (gene 1543); test: LTEA_HepaRG_CYP1A1: Life Technologies and Expression Analysis (LTEA) Assay for Cytochrome P450 (CYP1A1) using HepaRG (AID 2283454; active = hit-call score of the fitted dose curve at least 0.9, where 1 is the maximum; inactive = score below 0.9); conditions: mRNA level, 48 h; actives raise or lower the signal
Summary of the method: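 qRT-PCR read-out: CYP1A1 transcript normalized to three housekeeping genes, fitted bidirectionally against 0.5% DMSO vehicle baseline. Human HepaRG cells, 48 h chemical exposure, 8-point half-log series topping at 100 uM.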

[10] = biological target: Retinoic acid receptor RXR-alpha (Homo sapiens) (UniProt P19793); test: OT_NURR1_NURR1RXRa_0480: Odyssey Thera (OT) 8-hour HEK293T Protein Complementation Assay for Nurr1/retinoid X receptor (RXR) (AID 2283385)
Summary of the method: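 8 h compound exposure, HEK293T; Nurr1/RXRα fragment complementation; fluorescence intensity; positive fitting direction vs DMSO baseline.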

[11] = biological target: Retinoic acid receptor RXR-alpha (Homo sapiens) (UniProt P19793); test: OT_NURR1_NURR1RXRa_1440: Odyssey Thera (OT) 24-hour HEK293T Protein Complementation Assay for Nurr1/retinoid X receptor (RXR) (AID 2283386)
Summary of the method: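 Interaction of Nurr1 with RXRα brings fused reporter fragments together in human HEK293T cells, restoring a functional reporter. Fluorescence intensity is measured 24 h after chemical treatment, and values are analysed in the positive direction against DMSO.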

[12] = CEETOX_H295R_CORTISOL: CeeTox H295R High-throughput Steroidogenesis Assay for Cortisol (AID 2283438; active = hit-call score of the fitted dose curve at least 0.9, where 1 is the maximum; inactive = score below 0.9;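 note: cortisol secreted into medium quantified by LC-MS/MS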); conditions: actives raise or lower the signal
Summary of the method: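 Forskolin 10 uM 48 h prestim → test cmpd in DMSO (0.1% final) 48 h → medium MTBE-extracted → LC-MS/MS cortisol vs 7-pt std curve. Gain/loss of signal fitted vs DMSO. MTT viability in same wells.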

[13] = CEETOX_H295R_DOC: CeeTox H295R High-throughput Steroidogenesis Assay for DOC (AID 2283439; active = hit-call score of the fitted dose curve at least 0.9, where 1 is the maximum; inactive = score below 0.9); conditions: actives raise or lower the signal
Summary of the method: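 Readout: 11-deoxycorticosterone in culture medium by reverse-phase C18 HPLC with ESI+ tandem MS after MTBE extraction. Cells: H295R, forskolin-primed (10 uM, 48 h), chemical-treated 48 h; DMSO 0.1% final. Activity fitted bidirectionally versus DMSO.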

[14] = CEETOX_H295R_11DCORT: CeeTox H295R High-throughput Steroidogenesis Assay for 11-Deoxycortisol (11DCORT) (AID 2283432; active = hit-call score of the fitted dose curve at least 0.9, where 1 is the maximum; inactive = score below 0.9;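 for AC50: 11-deoxycortisol secreted into the medium measured by LC-MS/MS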); conditions: actives raise or lower the signal
Summary of the method: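 Human adrenal H295R cells were prestimulated with 10 uM forskolin for 48 h, then exposed to test chemical (0.1% DMSO final) for 48 h. Medium 11-deoxycortisol was quantified by MTBE extraction and HPLC-MS/MS; bidirectional fitting relative to DMSO.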

[15] = CEETOX_H295R_OHPREG: CeeTox H295R High-throughput Steroidogenesis Assay for OH-Pregnenolone (OHPREG) (AID 2283434; active = hit-call score of the fitted dose curve at least 0.9, where 1 is the maximum; inactive = score below 0.9); conditions: actives raise or lower the signal
Summary of the method: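 Hormone levels in spent medium were measured by tandem mass spectrometry following liquid-liquid extraction. Cells (H295R) had been forskolin-stimulated (10 uM, 48 h) before a 48 h chemical exposure at 0.1% DMSO, with activity fitted in both directions against DMSO.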

[16] = CEETOX_H295R_OHPROG: CeeTox H295R High-throughput Steroidogenesis Assay for OH-Progesterone (OHPROG) (AID 2283435; active = hit-call score of the fitted dose curve at least 0.9, where 1 is the maximum; inactive = score below 0.9;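 for AC50: 17alpha-hydroxyprogesterone secreted into medium measured by HPLC-MS/MS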); conditions: actives raise or lower the signal
Summary of the method: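 H295R, 10 uM forskolin prestim 48 h; cmpd in 0.1% DMSO 48 h; medium MTBE-extracted, HPLC-MS/MS for OH-progesterone; 7-pt std curve; bidirectional fit vs DMSO; MTT viability, chemicals diluted until viability >/=70%.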

[17] = CEETOX_H295R_ANDR: CeeTox H295R High-throughput Steroidogenesis Assay for Androstenedione (ANDR) (AID 2283436; active = hit-call score of the fitted dose curve at least 0.9, where 1 is the maximum; inactive = score below 0.9); conditions: actives raise or lower the signal
Summary of the method: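 Read-out is androstenedione secreted into medium, measured by tandem mass spectrometry after liquid-liquid extraction. Cells were H295R, dosed for 48 h per modified OECD 456; activity fitted in both directions relative to DMSO.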

[18] = CEETOX_H295R_ESTRADIOL: CeeTox H295R High-throughput Steroidogenesis Assay for Estradiol (AID 2283440; active = hit-call score of the fitted dose curve at least 0.9, where 1 is the maximum; inactive = score below 0.9;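 note: estradiol secreted into medium quantified by LC-MS/MS after dansyl derivatisation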); conditions: actives raise or lower the signal
Summary of the method: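 H295R, 48 h forskolin (10 uM) prestim → 48 h compound, 0.1% DMSO final. Estradiol in medium: MTBE extraction, dansyl chloride derivatization, LC-MS/MS. Fit bidirectional vs DMSO baseline; MTT viability in same wells.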

[19] = CEETOX_H295R_ESTRONE: CeeTox H295R High-throughput Steroidogenesis Assay for Estrone (AID 2283441; active = hit-call score of the fitted dose curve at least 0.9, where 1 is the maximum; inactive = score below 0.9;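 note: estrone secreted into medium measured by LC-MS/MS after dansyl derivatization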); conditions: actives raise or lower the signal
Summary of the method: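 H295R cells prestimulated 48 h with 10 uM forskolin, then exposed 48 h to chemicals in 0.1% DMSO final; estrone in medium extracted with MTBE, dansyl-derivatized, quantified by HPLC-MS/MS; bidirectional fitting versus DMSO, viability by MTT.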

[20] = CEETOX_H295R_PROG: CeeTox H295R High-throughput Steroidogenesis Assay for Progesterone (PROG) (AID 2283442; active = hit-call score of the fitted dose curve at least 0.9, where 1 is the maximum; inactive = score below 0.9;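 for AC50: human H295R adrenal cells primed with 10 µM forskolin before dosing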); conditions: actives raise or lower the signal
Summary of the method: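 Progesterone read-out: HPLC-MS/MS on MTBE extracts of conditioned medium after 48 h chemical exposure of forskolin-primed (10 uM, 48 h) H295R cells. Gain or loss of signal was fitted relative to DMSO baseline.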

Measured: AC50

Chain of Bile acid receptor (Homo sapiens) (Q96RI1 whole entry, looked up, the tested form may be a part): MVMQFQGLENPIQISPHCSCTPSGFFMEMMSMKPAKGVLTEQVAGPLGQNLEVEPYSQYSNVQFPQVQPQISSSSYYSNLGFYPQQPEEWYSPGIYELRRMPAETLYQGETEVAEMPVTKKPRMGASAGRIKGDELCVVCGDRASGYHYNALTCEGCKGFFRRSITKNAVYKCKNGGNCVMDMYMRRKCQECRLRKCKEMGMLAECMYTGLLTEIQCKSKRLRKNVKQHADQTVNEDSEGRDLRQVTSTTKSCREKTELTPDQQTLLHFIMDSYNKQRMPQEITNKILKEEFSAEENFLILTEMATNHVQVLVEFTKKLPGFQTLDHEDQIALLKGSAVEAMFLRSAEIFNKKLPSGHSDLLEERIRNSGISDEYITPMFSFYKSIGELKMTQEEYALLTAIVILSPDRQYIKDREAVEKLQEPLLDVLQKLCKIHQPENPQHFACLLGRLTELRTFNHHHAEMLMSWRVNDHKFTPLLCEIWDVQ
Chain of Retinoic acid receptor RXR-alpha (Homo sapiens) (P19793 whole entry, looked up, the tested form may be a part): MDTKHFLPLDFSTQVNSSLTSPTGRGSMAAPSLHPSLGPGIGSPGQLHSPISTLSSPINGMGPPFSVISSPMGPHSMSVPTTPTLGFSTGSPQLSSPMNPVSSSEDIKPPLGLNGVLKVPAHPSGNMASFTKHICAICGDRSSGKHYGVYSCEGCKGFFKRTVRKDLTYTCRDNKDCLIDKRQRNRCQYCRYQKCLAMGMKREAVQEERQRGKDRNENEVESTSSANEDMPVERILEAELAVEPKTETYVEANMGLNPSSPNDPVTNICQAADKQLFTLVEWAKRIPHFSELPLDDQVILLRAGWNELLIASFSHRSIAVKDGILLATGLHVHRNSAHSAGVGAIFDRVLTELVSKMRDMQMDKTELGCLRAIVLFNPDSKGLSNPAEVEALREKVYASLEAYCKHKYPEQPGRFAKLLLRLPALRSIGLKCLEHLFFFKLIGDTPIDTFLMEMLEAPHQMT
Chain of Fatty acid synthase (Homo sapiens) (P49327 whole entry, looked up): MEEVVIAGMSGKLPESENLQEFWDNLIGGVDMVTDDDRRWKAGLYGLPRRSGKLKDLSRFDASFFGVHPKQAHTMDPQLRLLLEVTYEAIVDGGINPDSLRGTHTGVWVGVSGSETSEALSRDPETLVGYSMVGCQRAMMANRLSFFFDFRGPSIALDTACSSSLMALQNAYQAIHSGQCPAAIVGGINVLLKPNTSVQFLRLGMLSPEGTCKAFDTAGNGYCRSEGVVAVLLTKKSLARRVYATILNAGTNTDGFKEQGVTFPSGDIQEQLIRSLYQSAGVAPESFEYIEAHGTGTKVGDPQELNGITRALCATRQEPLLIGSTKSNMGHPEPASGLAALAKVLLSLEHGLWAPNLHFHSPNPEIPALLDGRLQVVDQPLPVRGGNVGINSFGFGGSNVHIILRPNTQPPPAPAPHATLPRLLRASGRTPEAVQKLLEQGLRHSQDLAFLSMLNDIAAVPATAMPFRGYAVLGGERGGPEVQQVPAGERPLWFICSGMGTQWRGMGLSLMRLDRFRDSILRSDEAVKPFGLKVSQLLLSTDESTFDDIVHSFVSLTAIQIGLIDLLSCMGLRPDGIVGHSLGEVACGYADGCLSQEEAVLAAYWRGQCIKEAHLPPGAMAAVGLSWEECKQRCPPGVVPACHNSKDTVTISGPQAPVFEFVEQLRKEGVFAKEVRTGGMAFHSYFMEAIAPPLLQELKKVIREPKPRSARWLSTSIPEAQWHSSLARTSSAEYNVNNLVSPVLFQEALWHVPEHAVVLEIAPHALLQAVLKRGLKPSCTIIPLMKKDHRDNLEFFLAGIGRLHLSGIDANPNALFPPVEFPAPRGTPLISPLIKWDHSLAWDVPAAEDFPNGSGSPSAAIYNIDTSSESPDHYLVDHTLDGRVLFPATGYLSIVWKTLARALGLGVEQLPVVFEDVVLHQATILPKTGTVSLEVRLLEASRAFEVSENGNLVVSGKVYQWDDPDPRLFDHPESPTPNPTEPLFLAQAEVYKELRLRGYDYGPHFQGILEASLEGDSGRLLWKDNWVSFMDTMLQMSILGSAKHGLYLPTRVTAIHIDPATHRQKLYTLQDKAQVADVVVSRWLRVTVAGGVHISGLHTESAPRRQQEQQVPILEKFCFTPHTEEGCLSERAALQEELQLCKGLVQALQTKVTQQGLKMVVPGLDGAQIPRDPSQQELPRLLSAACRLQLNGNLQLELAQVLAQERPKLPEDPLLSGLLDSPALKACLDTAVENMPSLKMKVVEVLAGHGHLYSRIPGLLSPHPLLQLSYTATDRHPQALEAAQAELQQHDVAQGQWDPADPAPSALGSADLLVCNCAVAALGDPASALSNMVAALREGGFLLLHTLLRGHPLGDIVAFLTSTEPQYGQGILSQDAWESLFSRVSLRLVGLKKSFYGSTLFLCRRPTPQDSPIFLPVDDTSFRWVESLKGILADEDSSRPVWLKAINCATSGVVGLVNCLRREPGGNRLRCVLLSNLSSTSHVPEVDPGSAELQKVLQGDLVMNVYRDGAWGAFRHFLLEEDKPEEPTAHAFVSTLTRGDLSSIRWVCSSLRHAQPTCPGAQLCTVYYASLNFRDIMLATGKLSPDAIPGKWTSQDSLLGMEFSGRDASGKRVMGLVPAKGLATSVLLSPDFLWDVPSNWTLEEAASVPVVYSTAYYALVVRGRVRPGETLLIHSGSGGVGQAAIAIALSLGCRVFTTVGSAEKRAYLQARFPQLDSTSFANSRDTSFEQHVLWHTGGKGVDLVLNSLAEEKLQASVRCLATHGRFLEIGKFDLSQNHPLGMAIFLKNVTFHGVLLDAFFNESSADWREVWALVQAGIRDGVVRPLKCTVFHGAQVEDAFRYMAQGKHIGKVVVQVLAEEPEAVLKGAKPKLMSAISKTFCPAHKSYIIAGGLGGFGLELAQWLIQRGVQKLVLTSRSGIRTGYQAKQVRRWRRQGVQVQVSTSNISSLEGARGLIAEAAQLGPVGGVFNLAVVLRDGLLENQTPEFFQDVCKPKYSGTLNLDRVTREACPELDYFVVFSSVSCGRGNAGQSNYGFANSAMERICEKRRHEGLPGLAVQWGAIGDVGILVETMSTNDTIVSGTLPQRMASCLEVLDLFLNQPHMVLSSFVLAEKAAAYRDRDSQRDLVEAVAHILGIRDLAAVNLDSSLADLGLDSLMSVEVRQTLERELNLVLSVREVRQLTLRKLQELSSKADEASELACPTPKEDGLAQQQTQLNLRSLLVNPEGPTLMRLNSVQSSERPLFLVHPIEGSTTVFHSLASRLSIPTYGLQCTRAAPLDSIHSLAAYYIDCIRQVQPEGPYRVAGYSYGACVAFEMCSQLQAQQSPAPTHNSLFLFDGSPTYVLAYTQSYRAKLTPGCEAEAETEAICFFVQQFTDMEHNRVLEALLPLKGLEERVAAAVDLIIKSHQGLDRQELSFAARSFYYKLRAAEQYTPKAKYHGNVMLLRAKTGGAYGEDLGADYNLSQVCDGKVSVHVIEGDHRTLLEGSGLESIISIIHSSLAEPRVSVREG

Cc1[nH]nc2c1N=C(c1ccccc1Cl)c1cc([N+](=O)[O-])ccc1N2
inactive: [5] | [6]
active: [1] 1.06 µM | [2] 0.279 µM | [3] 4.11 µM | [4] 7.35 µM | [7] 1.22 µM | [8] 16.1 µM | [9] 81.8 µM

CCCCCCCCCC=CCC1CC(=O)OC1=O (centres undefined)
inactive: [1] | [2] | [10]

CCCCCCc1ccc(N)cc1
inactive: [10] | [11]
active: [1] 17 µM | [2] 6.61 µM

O=C(c1ccccc1)c1ccccc1
inactive: [1] | [10] | [11] | [3] | [4] | [5] | [6] | [7] | [8]

O=C1OC2(c3ccccc31)c1cc(I)c(O)c(I)c1Oc1c2cc(I)c(O)c1I
inactive: [10]

CCCCC=O
inactive: [2] | [10] | [11] | [3] | [4] | [5] | [6] | [7] | [8] | [9]

CCCCCCC(C)(C)C(=O)O
inactive: [1] | [2] | [10] | [11]

C=CC(C)(CCC=C(C)C)OC(C)=O (centres undefined)
inactive: [2] | [10]
active: [1] 76 µM

O=C(CCCN1CCC(O)(c2ccc(Cl)cc2)CC1)c1ccc(F)cc1
inactive: [1] | [2] | [10] | [11] | [12] | [13] | [7]
active: [11] 80.3 µM | [3] 85.8 µM | [4] 9.92 µM | [6] 79.9 µM | [8] 68.4 µM | [9] 12.4 µM

CCCCc1oc2ccccc2c1C(=O)c1cc(I)c(OCCN(CC)CC)c(I)c1
active: [1] 9.16 µM | [2] 8.87 µM | [10] 8.75 µM | [11] 8.94 µM and 8.82 µM | [3] 66.6 µM | [4] 9.27 µM | [6] 68.3 µM | [8] 37.8 µM
inactive: [10] | [5] | [7]

Cc1ccc(C)c(S(=O)(=O)O)c1
inactive: [10]

CCCCCCCCCCCC(=O)O
inactive: [10] | [11]

CN(Cc1cnc2nc(N)nc(N)c2n1)c1ccc(C(=O)N[C@@H](CCC(=O)O)C(=O)O)cc1
inactive: [1] | [2] | [10] | [11] | [3] | [5] | [6] | [7] | [8] | [9]
active: [4] 3.33 µM

CC(C)[C@@H]1CC[C@@H](C)C[C@H]1O
inactive: [1] | [11]

O=S(=O)(O)c1ccccc1
inactive: [1] | [2] | [10] | [11]

Cc1cc(C(C)(C)C)c(O)c(C(C)(C)C)c1
active: [1] 11.3 µM | [2] 11.4 µM | [10] 74.6 µM | [11] 77.3 µM

CCCCCCCCCCCCOC(=O)c1cc(O)c(O)c(O)c1
inactive: [2]

c1cnc2c(c1)ccc1cccnc12
active: [11] 0.727 µM
inactive: [10]

CCCCc1ccc2ccccc2c1S(=O)(=O)O
inactive: [1]

NCc1cccc(CN)c1
inactive: [2] | [11]

Cc1cc(C(=C2C=CC(=Nc3ccc(S(=O)(=O)O)cc3)C=C2)c2ccc(Nc3ccc(S(=O)(=O)O)cc3)cc2)cc(S(=O)(=O)O)c1N
inactive: [1] | [2]

CCc1ccccc1O
inactive: [1]

OCC(CO)(CBr)CBr
inactive: [2] | [10] | [3] | [4] | [5] | [6] | [7] | [8] | [9]

COc1cc([N+](=O)[O-])ccc1N
active: [2] 28 µM | [16] 15.1 µM | [13] 23.8 µM | [20] 24.2 µM
inactive: [1] | [10] | [11] | [14] | [15] | [17] | [12] | [18] | [19]

CCCCCC(C)OC(=O)COc1ccc(Cl)c2cccnc12 (centres undefined)
inactive: [11] | [15] | [16] | [13] | [20]
active: [1] 44 µM | [2] 22.7 µM | [10] 15 µM | [14] 18.7 µM | [12] 34.9 µM

CC(C)(c1ccc(Oc2ccc(N)cc2)cc1)c1ccc(Oc2ccc(N)cc2)cc1
inactive: [18] | [19]
active: [14] 0.249 µM | [15] 0.0361 µM | [16] 0.235 µM | [17] 0.234 µM | [12] 0.401 µM | [13] 0.2 µM | [20] 0.134 µM

COc1cccc(O)c1
inactive: [14] | [15] | [16] | [12] | [13] | [20]

NS(=O)(=O)O
inactive: [10] | [11]

Reference: PubChem BioAssay (EPA / NIEHS)
